Screening results from PubChem.
Most compounds without a hit are left out; they make up all but 2.8% or so of the library.
SNCA expr inhib: reduces expression of the alpha-synuclein gene; HEK-293 SNCA-luciferase knock-in, luminescence, 24 h; Potency, µM (highest dose often 57.2 µM), most hits filed as inhibitors; actives 0.17% (n = 140,000); note: nearly all actives have a fitted effect of over 45% in size
IP6K1 inhibitor: blocks human inositol hexakisphosphate kinase 1; activity change, % (series mostly up to about 58 µM); AID 1645851; actives 0.81% (n = 140,000); IP6K1 kinase, ADP-Glo luminescence, 2 h; active compounds read low; Q92551; in the data active = activity change below about -25%
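ADP-Glo luminescence measures ADP made by human IP6K1 during a 2 h RT reaction with ATP/IP6 (mix at 1.3 mM/130 uM); top library doses 57.5 and 19.1 uM final.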
KDM5B inh: KDM5B demethylase inhibition; Potency, µM (highest dose often 57.7 µM), actives largely listed as inhibitors; actives 2.6% (n = 220,000); KDM5B demethylase, FDH-coupled NADH fluorescence (FDH is formaldehyde dehydrogenase); AID 1347165; Q9UGL1; note: nearly all actives have a fitted effect of over 70% in size
Target sequence (Q9UGL1 whole entry, looked up): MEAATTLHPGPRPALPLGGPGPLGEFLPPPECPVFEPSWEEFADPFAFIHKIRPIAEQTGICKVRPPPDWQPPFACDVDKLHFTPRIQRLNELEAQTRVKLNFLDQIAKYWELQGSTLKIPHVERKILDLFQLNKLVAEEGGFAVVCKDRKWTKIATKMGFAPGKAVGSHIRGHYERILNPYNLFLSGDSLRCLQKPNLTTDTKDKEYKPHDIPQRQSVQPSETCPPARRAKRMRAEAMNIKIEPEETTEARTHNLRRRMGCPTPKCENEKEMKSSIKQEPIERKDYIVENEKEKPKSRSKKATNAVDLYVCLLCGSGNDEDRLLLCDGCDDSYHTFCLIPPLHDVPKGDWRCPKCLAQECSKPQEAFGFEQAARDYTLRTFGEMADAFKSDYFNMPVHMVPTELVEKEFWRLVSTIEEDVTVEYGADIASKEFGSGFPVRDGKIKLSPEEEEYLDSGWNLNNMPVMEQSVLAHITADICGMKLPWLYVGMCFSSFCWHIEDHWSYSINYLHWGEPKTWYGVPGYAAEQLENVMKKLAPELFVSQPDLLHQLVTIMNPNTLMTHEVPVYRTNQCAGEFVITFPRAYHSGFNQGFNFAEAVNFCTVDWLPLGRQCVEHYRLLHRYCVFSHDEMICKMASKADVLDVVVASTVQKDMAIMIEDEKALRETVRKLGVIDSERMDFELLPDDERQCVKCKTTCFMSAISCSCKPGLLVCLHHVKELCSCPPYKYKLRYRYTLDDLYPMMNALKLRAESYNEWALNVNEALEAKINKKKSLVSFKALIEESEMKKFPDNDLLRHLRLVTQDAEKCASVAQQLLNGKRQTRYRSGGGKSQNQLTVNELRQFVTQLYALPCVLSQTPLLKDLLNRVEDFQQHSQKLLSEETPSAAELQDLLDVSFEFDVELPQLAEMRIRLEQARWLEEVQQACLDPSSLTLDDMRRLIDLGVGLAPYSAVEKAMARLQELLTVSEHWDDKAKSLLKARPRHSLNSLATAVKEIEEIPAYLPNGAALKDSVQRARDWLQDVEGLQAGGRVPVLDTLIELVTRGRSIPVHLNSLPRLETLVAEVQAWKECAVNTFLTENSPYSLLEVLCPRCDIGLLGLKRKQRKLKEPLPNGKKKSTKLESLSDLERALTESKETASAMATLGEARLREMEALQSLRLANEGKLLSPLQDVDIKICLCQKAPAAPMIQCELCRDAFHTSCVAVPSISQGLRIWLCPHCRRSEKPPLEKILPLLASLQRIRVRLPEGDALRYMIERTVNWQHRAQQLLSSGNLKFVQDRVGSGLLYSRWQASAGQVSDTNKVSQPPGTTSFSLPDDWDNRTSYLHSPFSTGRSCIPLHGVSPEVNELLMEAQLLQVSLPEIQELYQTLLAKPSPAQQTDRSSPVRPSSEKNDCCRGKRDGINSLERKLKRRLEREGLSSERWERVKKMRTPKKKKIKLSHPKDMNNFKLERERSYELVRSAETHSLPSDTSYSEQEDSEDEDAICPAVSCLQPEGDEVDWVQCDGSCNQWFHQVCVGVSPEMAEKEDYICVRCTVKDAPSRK
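Here, H3K4me3 peptide (12.5 µM in substrate mix) is demethylated by KDM5BΔAP, 200 nM final, after 10 min compound exposure. Formaldehyde product is coupled through FDH (0.25 U/mL in mix) to NADH fluorescence; 30-min ΔRFU feeds dose-response curves.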
SNCA viab count: cell viability loss counter-screen. HEK-293-SNCA-luc viability, GF-AFC fluorescence, 24 h. Potency, µM (highest dose often 57.1 µM), usual class: cytotoxic. actives 0.12% (n = 150,000); note: nearly all actives have a fitted effect of over 30% in size
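HEK-293-SNCA-luc cells (1500/well) plated 24 h, then exposed 24 h to a dilution series; GF-AFC added 30 min at 37C, fluorescence 405/540 nm; normalised to medium-only and DMSO wells, Hill fit.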
Each line names hits and unclear results; the compound was inactive in the other large screens; ! = not confirmed by another sample. Unless noted, calls come from the whole dose curve; as a rule, active = well fitted curve in the direction sought with a large enough effect; inconclusive = small, poorly fitted or top-dose-only effect, or another doubt; inactive = no such curve, though single readings can be large; an effect the other way counts as inactive or inconclusive.

COc1ccc(Oc2coc3cc(OC(=O)c4cccc(Cl)c4)ccc3c2=O)cc1	none (no result: SNCA expr inhib, IP6K1 inhibitor, SNCA viab count)
CCNc1cc(N2CCC(CCC(=O)O)CC2)ncn1	SNCA expr inhib 1.3µM
Cc1ccccc1-c1cnc2[nH]cc(CC(=O)N3CCOCC3)c2c1	KDM5B inh 35µM
CS(=O)(=O)N(Cc1cccnc1)C1CN(C(=O)c2ccc3cc[nH]c3c2)C1	KDM5B inh 31.6µM
COc1ccccc1-c1nc(C(=O)NCc2cccnc2)n2ccncc12	KDM5B inh 79µM
O=C(c1ccc(Cl)cc1)N1CCC(n2cc(-c3ccccn3)[nH]c2=O)CC1	KDM5B inh 44.7µM
N#Cc1cccc(N2CCC3(CCC(=O)N(CC4CCCO4)C3)CC2)n1 (stereo not drawn)	KDM5B inh 25µM
c1ccc(-c2nc3ccncc3[nH]2)nc1	KDM5B inh 126µM!
O=C(c1ccc(N2CC3CC(C2)[C@H]2CCCC(=O)N2C3)nc1)N1CCC(Cc2ccccc2)CC1 (stereo partly drawn)	KDM5B inh 32µM, SNCA viab count inconclusive
CSCC(=O)N[C@H]1CCN2C(=O)c3cc(-c4ccc(Cl)cc4)ccc3NC(=O)[C@H]12	KDM5B inh 28µM
O=C(c1cc(C2CC2)nc2onc(C3CCNCC3)c12)N1CCC(F)CC1	none
COCCN1C(=O)c2ccccc2C(C(=O)NCc2ccccc2)C12CCCC2 (stereo not drawn)	none
COc1cccc(NC(=O)c2cnc3c(c2)N(C(=O)Cc2cn(C)c4ccccc24)CCC3)c1	KDM5B inh inconclusive, SNCA viab count inconclusive
Cc1cc(C)c(CNC(=O)c2nc(-c3cncnc3)cc3c2ccn3C(C)C)c(=O)[nH]1	KDM5B inh 32µM
Cc1[nH]nc2ccc(-c3cncc(OC[C@@H](N)Cc4ccccc4)c3)cc12	SNCA expr inhib 0.17µM, SNCA viab count 9.5µM! (no result: KDM5B inh)
O=C(NCC1(N2CCOCC2)CCSC1)Nc1ccccc1 (stereo not drawn)	none (no result: SNCA expr inhib, IP6K1 inhibitor, SNCA viab count)
CCCNc1cc(N2CCC(CCC(=O)NCc3cccc(OC)c3)CC2)ncn1	SNCA expr inhib 2.2µM
CC(=O)N1CCN(C(=O)C(=O)Nc2cccc3[nH]ccc23)CC1	none (no result: SNCA expr inhib, IP6K1 inhibitor, SNCA viab count)
Cc1ccc(C2CCCN2S(=O)(=O)c2ccc(C)cc2)cc1 (stereo not drawn)	none (no result: SNCA expr inhib, IP6K1 inhibitor, SNCA viab count)
CC(C)CNC(=O)c1ccc2c(c1)C1(CCN(C)C1)CN2CC1CCOCC1 (stereo not drawn)	KDM5B inh 35.5µM
OCCN1CCN(c2ccc(-c3nc(-c4cccc(C(F)(F)F)c4)no3)cn2)CC1	KDM5B inh 28.2µM
COc1ccc(-c2cc(C(=O)O)c3c(C(C)C)noc3n2)cc1OC	none (no result: SNCA expr inhib, IP6K1 inhibitor, SNCA viab count)
O=C(NCc1ccc2c(c1)CCN2C(=O)c1ccncc1)c1ccccc1Br	none
CCCOc1ccc(C(=O)N(Cc2ccc(N(C)C)cc2)CC2CCCO2)cc1 (stereo not drawn)	none
CN(C)c1cccc(C(=O)NCCC2CCN(C(=O)Nc3cc(F)cc(F)c3)CC2)c1	KDM5B inh 32µM
O=C(Nc1cccc(C(F)(F)F)c1)c1cc2nc(-c3ccco3)cc(C(F)(F)Cl)n2n1	SNCA expr inhib inconclusive, KDM5B inh inconclusive
Cc1ccccc1-c1nc2cnccn2c1NCCC(=O)N(C)Cc1ccccc1	KDM5B inh 28µM
COc1ccc(NC(=O)N2CCC(N3CC4CC(C3)[C@H]3CCCC(=O)N3C4)CC2)cc1OC (stereo partly drawn)	KDM5B inh 25.1µM
Cc1ccc(-c2cnc(CCC(=O)N(C)Cc3ccco3)o2)cc1C	none (no result: SNCA expr inhib, IP6K1 inhibitor, SNCA viab count)
Cc1noc(-c2ccc3c(c2)OCO3)c1C(=O)NCCC(c1ccccc1)c1ccccc1	KDM5B inh 20µM
O=C(NCCN[S+](=O)([O-])c1cccc(C(F)(F)F)c1)c1ccc(-c2cccc(C(F)(F)F)c2)cc1	none (no result: SNCA expr inhib, KDM5B inh, SNCA viab count)
CCOc1ccccc1-c1nc(-c2nnn3c2COC(c2ccc(OC)cc2)C3)no1 (stereo not drawn)	KDM5B inh 28µM
Cc1cc(C)c(CC(=O)O)c(C)c1	none (no result: SNCA expr inhib, IP6K1 inhibitor, SNCA viab count)
O=S(=O)(NCC1Cn2cccc2CN1Cc1ccccc1)c1ccccc1 (stereo not drawn)	none (no result: KDM5B inh)
CCOc1ccc(Nc2nc(-c3ccccc3)no2)cc1	none
CCC(=O)N1CCCC(Cc2nc(C3CCOCC3)no2)C1 (stereo not drawn)	none
CN(C)c1cccc(C(=O)NC2CCCN(c3cc(-c4ccc(Cl)cc4)[nH]n3)C2)c1 (stereo not drawn)	KDM5B inh inconclusive, SNCA viab count inconclusive
